A selection: hits, their analogues and other compounds. The true share with any hit is near 21%.
NS1 function inh – qHTS Assay for Inhibitors of Influenza NS1 Protein Function | AID 2326, 2010 | actives 0.4% (n = 270,000) | Potency, µM (series often up to 46.1 µM); further: actives are rising curves; nearly all actives have a fitted effect of over 50% in size
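A cell-based growth assay was used: compounds that relieve NS1-induced slow growth of budding yeast raise OD600. Assay medium was yeast nitrogen base with ammonium sulphate and -URA supplement, pH 6.0, with 2% galactose.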
Cycloheximide cs – Cycloheximide Counterscreen for Small Molecule Inhibitors of Shiga Toxin | cell reporter, cycloheximide protein synthesis inhibition counterscreen | max response, % | actives 12% (n = 300,000); in the data active means max response mostly above about 13%, no sharp cut-off; inactive means mostly below about 14%; further: read at 38.3 µM for the half of the compounds with a filed dose
SARS PLpro yeast – qHTS of Yeast-based Assay for SARS-CoV PLP; S. cerevisiae expressing SARS-CoV PLpro, growth rescue; actives 0.19% (n = 330,000); Potency, µM (series often up to 32.9 µM), actives largely listed as activators; further: nearly all actives have a fitted effect of over 55% in size
Pf growth 96h – Primary qHTS for delayed death inhibitors of the malarial parasite plastid, 96 hour incubation; AID 504834, 2011; P. falciparum luciferase reporter growth, 96 h; Potency, µM (top dose mostly 28.7 µM), hits mostly inhibitors; actives 6.9% (n = 320,000); active means well fitted inhibition curve with a large enough effect; inconclusive means small, poorly fitted or top-dose-only effect, or another doubt; inactive means no such curve, though single readings can be large or run the other way
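Parasite growth measured via integrated firefly luciferase reporter in P. falciparum. Infected erythrocytes at 2% hematocrit, 0.05% parasitemia final were treated 96 hours at 37 C under 5% CO2, and luminescence was read.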
Shiga inhibitor – A qHTS for Small Molecule Inhibitors of Shiga Toxin | Vero cells, Shiga toxin protein synthesis inhibition reporter | actives 9.2% (n = 290,000) | AID 2315, 2010 | inhibition, % at 38.7 µM; in the data active means inhibition mostly above about 28%, no sharp cut-off; inactive means mostly below about 43%
Pf growth 48h – Primary qHTS for delayed death inhibitors of the malarial parasite plastid, 48 hour incubation | P. falciparum luciferase growth in erythrocytes, 48 h | Potency, µM (series often up to 28.7 µM), actives largely listed as inhibitors | actives 5.9% (n = 310,000) | AID 504832, 2011; active means well fitted inhibition curve with a large enough effect; inconclusive means small, poorly fitted or top-dose-only effect, or another doubt; inactive means no such curve, though single readings can be large or run the other way
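Cell-based growth assay: transgenic P. falciparum expressing firefly luciferase, cultured in red cells within RPMI 1640 containing 0.5% w/v Albumax, 24 mM bicarbonate and gentamycin. A drop in luciferase activity indicates inhibition.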
Numbers stand for hits; - = inactive; ? = inconclusive; . = not tested or not shown. Unless noted, the call rests on the fitted dose curve.

SMILES	NS1 function inh	Cycloheximide cs	SARS PLpro yeast	Pf growth 96h	Shiga inhibitor	Pf growth 48h
O=C(CN(c1ccccc1)S(=O)(=O)c1ccc(Cl)cc1)Nc1cccnc1	-	-	-	-	-	-
CCN(C(=O)CSc1nnnn1C)C1CCS(=O)(=O)C1 (stereo not drawn)	.	.	-	-	.	-
CCC(C)Nc1nc2c(c(=O)[nH]c(=O)n2C)n1CCCc1ccccc1 (stereo not drawn)	-	-	-	4.15µM	-	-
CC(=O)c1cccc(N/C=C\C(=O)c2ccc(C)cc2)c1	-	42.2	-	-	65.4	-
COc1ccc(-c2csc3ncnc(N4CCN(c5ccccc5[N+](=O)[O-])CC4)c23)cc1	?	-	-	9.3µM	-	?
O=C(CNC(=O)c1cccc(F)c1)OCC(=O)N1CCCCC1	-	34.9	-	-	51.1	-
N#Cc1ccc(/C=C\c2nccc3c2[nH]c2ccccc23)cc1	.	-	-	-	-	3.29µM
Fc1ccccc1Nc1nc(Cl)nc(Cl)n1	.	-	-	-	-	-
Cc1cnn(-c2cc(N/N=C/c3cccc(F)c3)ncn2)c1	-	-	-	1.9µM	-	-
C/C(NCCN1CCOCC1)=C(\C#N)C(N)=O	-	-	-	1.65µM	-	-
Cc1nn2c(COc3ccc(NC(=O)c4ccccc4)cc3)nnc2c2ccccc12	-	-	-	6.57µM	-	?
CC(=O)Nc1ccc(NS(=O)(=O)c2cccc3nonc23)cc1	-	-	-	-	-	-
COc1ccc(OC)c(S(=O)(=O)NCc2csc(-c3ccccc3)n2)c1	-	-	-	-	-	-
C/C(=C\C(=O)c1cccnc1)Nc1ccc(O)cc1	-	28	-	-	26	.
O=C(/C=C/c1ccccc1[N+](=O)[O-])Nc1cccc(S(=O)(=O)NC2=NCCCCC2)c1	.	.	-	.	.	.
CN1CCC[C@H]1CCNC(=O)c1c(-c2ccsc2)sc2ccccc12	.	.	-	.	.	.
COc1ccc(N2CCN(Cc3cc(=O)oc4ccc(C)cc34)CC2)cc1	-	-	-	?	-	.
COc1cccc(Nc2n[nH]c(=S)s2)c1	-	-	-	-	-	-
Cc1cc([N+](=O)[O-])ccc1NC(=O)CSc1nccc(=O)[nH]1	.	-	-	-	-	-
Cc1cccc(S(=O)(=O)NC2CCCCCCC2)c1	-	-	-	-	-	-
Cc1c(CC(=O)NCCCCCC(=O)O)c(=O)oc2cc3c(cc12)CCC(C)(C)O3	-	-	-	?	-	-
O=C(Nc1ccc(/C=C/c2nc3ccccc3o2)cc1)c1cccc(C(F)(F)F)c1	-	34	-	-	102	-
CCNC(=S)NCCN1CCCCC1	-	-	-	12µM	-	.
CN(CCOc1ccc(C=C2C(=O)NC(=O)NC2=O)cc1)c1ccccn1	.	27	-	-	-	-
COC(=O)c1ccc(-n2c(C)cc(C(=O)CSc3ccc(NC(C)=O)cc3)c2C)cc1	-	-	-	?	-	?
SMILES	NS1 function inh	Cycloheximide cs	SARS PLpro yeast	Pf growth 96h	Shiga inhibitor	Pf growth 48h
Cn1cccc1/C=C(/C#N)C(N)=S	-	-	-	-	-	-
Cc1ccc(OCC(=O)NNC(=O)C2CSC3(C)CCC(=O)N23)cc1C (stereo not drawn)	.	.	-	-	.	-
COc1ccc(C)cc1Nc1nc(N)c2ccccc2n1	-	28	-	?	55	?
Cc1ccc(SCC(=O)N2N=CCC2c2ccccc2)cc1 (stereo not drawn)	-	24	-	-	-	?
CCN(c1ccccc1)S(=O)(=O)c1ccc(C(=O)N(C)Cc2cccs2)cc1	.	.	-	.	.	.
O=C(Nc1ccccc1Cl)C1CCN(Cc2cnn(-c3ccccc3)c2-n2cccc2)CC1	-	27	-	.	-	.
CCOc1ccc(/C=C/C(=O)Nc2ccc(OC)cc2[N+](=O)[O-])cc1	-	-	-	?	-	-
COc1ccccc1NC(=O)c1sc2ncn(Cc3ccc(C)cc3)c(=O)c2c1C	-	-	-	?	-	?
